Assay results: PubChem BioAssay (EPA / NIEHS)
Calls of active or inactive are those of the source. The calls were made as follows: active = hit-call score of the fitted dose curve at least 0.9, where 1 is the maximum; inactive = score below 0.9.

Columns and labels:
[1] = BSK_hDFCGF_SRB: Viability Assessment in the BioMAP Diversity Plus: hDFCGF Assay (AID 2283061); settings: primary human foreskin fibroblasts;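 also: cells exposed to compound for 24 h before the read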
Summary of the method: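 SRB-based viability read on primary human skin fibroblasts at 24 h: TCA fixation, 0.1% dye, 560 nm. Gain or loss of signal is fitted against the DMSO negative control.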

[2] = read-out: TIMP metallopeptidase inhibitor 1 (TIMP1), TIMP1 (gene 7076); assay: BSK_hDFCGF_TIMP1: BioMAP Diversity Plus: hDFCGF Assay for TIMP metallopeptidase inhibitor 1 (TIMP1) Biomarker Activity (AID 2283062); settings: primary human foreskin fibroblasts; actives raise or lower the signal
Summary of the method: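 Bidirectional curve fitting against DMSO baseline yielded this endpoint, based on ELISA detection of TIMP-1 in primary human foreskin fibroblasts exposed to compound for 24 h.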

[3] = read-out: Monokine induced gamma interferon (MIG), CXCL9 (gene 4283); assay: BSK_hDFCGF_MIG: BioMAP Diversity Plus: hDFCGF Assay for Monokine induced gamma interferon (MIG) Biomarker Activity (AID 2283063); settings: primary human foreskin fibroblasts; actives raise or lower the signal
Summary of the method: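 Endpoint derived by bidirectional fitting relative to DMSO; MIG quantified via ELISA in primary human foreskin fibroblasts harvested 24 h after dosing.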

[4] = read-out: Matrix Metallopeptidase 1 (MMP1), MMP1 (gene 4312); assay: BSK_hDFCGF_MMP1: BioMAP Diversity Plus: hDFCGF Assay for Matrix Metallopeptidase 1 (MMP1) Biomarker Activity (AID 2283064); settings: primary human foreskin fibroblasts; actives raise or lower the signal
Summary of the method: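 hDFCGF primary fibroblasts (human foreskin); chemical added; 24 h; MMP1 by ELISA; bidirectional fit vs DMSO.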

[5] = read-out: Vascular cell adhesion molecule 1 (VCAM1), VCAM1 (gene 7412); assay: BSK_hDFCGF_VCAM1: BioMAP Diversity Plus: hDFCGF Assay for Vascular cell adhesion molecule 1 (VCAM1) Biomarker Activity (AID 2283065); settings: primary human foreskin fibroblasts; actives raise or lower the signal;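 as to AC50: VCAM-1 protein level quantified by ELISA after 24 h chemical exposure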
Summary of the method: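 Measured after 24 h chemical treatment of primary human skin fibroblasts, VCAM-1 was detected by ELISA and concentration-response analysed in both directions versus DMSO vehicle.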

[6] = read-out: Plasminogen activator inhibitor-1 (PAI1), SERPINE1 (gene 5054); assay: BSK_hDFCGF_PAI1: BioMAP Diversity Plus: hDFCGF Assay for Plasminogen activator inhibitor-1 (PAI1) Biomarker Activity (AID 2283066); settings: primary human foreskin fibroblasts; actives raise or lower the signal
Summary of the method: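 Primary dermal fibroblasts (human foreskin), hDFCGF system; compound 24 h; PAI-1 by ELISA; bidirectional fit vs DMSO control.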

[7] = read-out: Intercellular Adhesion Molecule 1 (ICAM1), ICAM1 (gene 3383); assay: BSK_KF3CT_ICAM1: BioMAP Diversity Plus: KF3CT Assay for Intercellular Adhesion Molecule 1 (ICAM1) Biomarker Activity (AID 2283067); settings: primary human keratinocytes with fibroblasts; actives raise or lower the signal
Summary of the method: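 Bidirectional curve fitting against a DMSO baseline was applied to ICAM-1 ELISA signal from primary human skin co-cultures harvested 24 h after treatment, with SRB staining of parallel wells for overt cytotoxicity.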

[8] = read-out: Interferon-gamma inducible Protein 10 (IP10), CXCL10 (gene 3627); assay: BSK_KF3CT_IP10: BioMAP Diversity Plus: KF3CT Assay for Interferon-gamma inducible Protein 10 (IP10) Biomarker Activity (AID 2283068); settings: primary human keratinocytes with fibroblasts; actives raise or lower the signal
Summary of the method: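 ELISA read-out of IP-10 after 24 h chemical dosing of human skin primary co-culture (keratinocytes, foreskin fibroblasts). Gain or loss of signal relative to DMSO, bidirectional curve fit.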

[9] = BSK_KF3CT_SRB: Viability Assessment in the BioMAP Diversity Plus: KF3CT Assay (AID 2283069); settings: primary human keratinocytes with fibroblasts;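 also: total protein by sulforhodamine B staining as a cytotoxicity measure; read 24 h after compound addition; fitted for both signal gain and loss against DMSO baseline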
Summary of the method: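 Keratinocytes co-cultured with foreskin fibroblasts (human primary); chemical added, 24 h; fix 10% TCA, stain 0.1% SRB, A560. Bidirectional fit vs DMSO.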

[10] = read-out: Interleukin-1 alpha (IL1a), IL1A (gene 3552); assay: BSK_KF3CT_IL1a: BioMAP Diversity Plus: KF3CT Assay for Interleukin-1 alpha (IL1a) Biomarker Activity (AID 2283070); settings: primary human keratinocytes with fibroblasts; actives raise or lower the signal
Summary of the method: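 Chemicals were dosed onto co-cultured human keratinocytes and foreskin fibroblasts, IL-1a was quantified by ELISA at 24 h, and activity was fitted in both directions relative to DMSO controls.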

[11] = read-out: TIMP metallopeptidase inhibitor 2 (TIMP2), TIMP2 (gene 7077); assay: BSK_KF3CT_TIMP2: BioMAP Diversity Plus: KF3CT Assay for TIMP metallopeptidase inhibitor 2 (TIMP2) Biomarker Activity (AID 2283071); settings: primary human keratinocytes with fibroblasts; actives raise or lower the signal
Summary of the method: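 Cells: human keratinocytes co-cultured with foreskin fibroblasts. Treat with chemical, 24 h. Measure TIMP-2 by ELISA; fit curves bidirectionally vs DMSO baseline.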

[12] = read-out: Transforming growth factor beta 1 (TGFb1), TGFB1 (gene 7040); assay: BSK_KF3CT_TGFb1: BioMAP Diversity Plus: KF3CT Assay for Transforming growth factor beta 1 (TGFb1) Biomarker Activity (AID 2283072); settings: primary human keratinocytes with fibroblasts; actives raise or lower the signal
Summary of the method: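 Primary human skin cells (keratinocytes, foreskin fibroblasts) were co-cultured, exposed to test chemical and sampled at 24 h. TGF-b1 levels were measured by ELISA and fitted bidirectionally relative to DMSO.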

[13] = read-out: C-C motif chemokine 2 (Homo sapiens) (UniProt P13500); assay: BSK_KF3CT_MCP1: BioMAP Diversity Plus: KF3CT Assay for Monocyte Chemoattractant Protein 1 (MCP1/CCL2) Biomarker Activity (AID 2283073); settings: primary human keratinocytes with fibroblasts; actives raise or lower the signal
Summary of the method: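 Biomarker MCP-1 is measured by ELISA in primary human keratinocytes co-cultured with foreskin fibroblasts, 24 h after chemical treatment; DMSO serves as the negative control and activity baseline.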

[14] = read-out: Matrix Metallopeptidase 9 (MMP9), MMP9 (gene 4318); assay: BSK_KF3CT_MMP9: BioMAP Diversity Plus: KF3CT Assay for Matrix Metallopeptidase 9 (MMP9) Biomarker Activity (AID 2283074); settings: primary human keratinocytes with fibroblasts; actives raise or lower the signal;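 as to AC50: MMP9 protein level quantified by ELISA in the co-culture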
Summary of the method: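 Human keratinocyte/foreskin fibroblast co-culture; compound added; 24 h; MMP-9 by ELISA; bidirectional fit vs DMSO baseline.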

[15] = read-out: urokinase plasminogen activator (uPA), PLAU (gene 5328); assay: BSK_KF3CT_uPA: BioMAP Diversity Plus: KF3CT Assay for urokinase plasminogen activator (uPA) Biomarker Activity (AID 2283075); settings: primary human keratinocytes with fibroblasts; actives raise or lower the signal
Summary of the method: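 ELISA readout of uPA, analyzed for signal gain or loss relative to DMSO, from a human primary keratinocyte–foreskin fibroblast co-culture measured 24 h after chemical treatment.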

CD40, CD40 (gene 958) = assay: BSK_LPS_CD40: BioMAP Diversity Plus: LPS Assay for CD40 Biomarker Activity (AID 2283076); settings: primary human HUVEC with PBMC; actives raise or lower the signal
Summary of the method: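 Using a multiplexed primary human co-culture (umbilical vein endothelium plus PBMC), CD40 was read by ELISA 24 h after dosing, with cytotoxicity tracked by sulforhodamine B staining of parallel cultures and activity fitted bidirectionally versus DMSO.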

[16] = read-out: E-selectin (Homo sapiens) (UniProt P16581); assay: BSK_LPS_Eselectin: BioMAP Diversity Plus: LPS Assay for Eselectin Biomarker Activity (AID 2283077); settings: primary human HUVEC with PBMC; actives raise or lower the signal
Summary of the method: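 Dose chemical onto LPS-driven HUVEC/PBMC co-culture; after 24 h, run ELISA for E-selectin; fit up- and down-going responses relative to DMSO control.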

[17] = read-out: Interleukin-8 (IL8), CXCL8 (gene 3576); assay: BSK_LPS_IL8: BioMAP Diversity Plus: LPS Assay for Interleukin-8 (IL8) Biomarker Activity (AID 2283078); settings: primary human HUVEC with PBMC; actives raise or lower the signal
Summary of the method: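 In this LPS system, chemical-treated human umbilical vein endothelium/PBMC co-cultures were harvested at 24 h for IL-8 ELISA.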

[18] = BSK_LPS_SRB: Viability Assessment in the BioMAP Diversity Plus: LPS Assay (AID 2283079); settings: primary human HUVEC with PBMC;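 also: total protein by sulforhodamine B absorbance as a cytotoxicity measure; measured one day after compound addition; fitted in both directions against DMSO so loss or gain of signal counts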
Summary of the method: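 Cytotoxicity endpoint in human endothelial–PBMC co-culture: 24 h exposure, then SRB (0.1%) staining, 560 nm read.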

[19] = read-out: Interleukin-1 alpha (IL1a), IL1A (gene 3552); assay: BSK_LPS_IL1a: BioMAP Diversity Plus: LPS Assay for Interleukin-1 alpha (IL1a) Biomarker Activity (AID 2283080); settings: primary human HUVEC with PBMC; actives raise or lower the signal
Summary of the method: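 Primary human HUVEC and PBMC co-culture stimulated with LPS is dosed and harvested at 24 h. Both increases and decreases in ELISA-measured IL-1a are scored relative to DMSO.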

E-selectin (Homo sapiens), sequence (P16581 whole entry, looked up): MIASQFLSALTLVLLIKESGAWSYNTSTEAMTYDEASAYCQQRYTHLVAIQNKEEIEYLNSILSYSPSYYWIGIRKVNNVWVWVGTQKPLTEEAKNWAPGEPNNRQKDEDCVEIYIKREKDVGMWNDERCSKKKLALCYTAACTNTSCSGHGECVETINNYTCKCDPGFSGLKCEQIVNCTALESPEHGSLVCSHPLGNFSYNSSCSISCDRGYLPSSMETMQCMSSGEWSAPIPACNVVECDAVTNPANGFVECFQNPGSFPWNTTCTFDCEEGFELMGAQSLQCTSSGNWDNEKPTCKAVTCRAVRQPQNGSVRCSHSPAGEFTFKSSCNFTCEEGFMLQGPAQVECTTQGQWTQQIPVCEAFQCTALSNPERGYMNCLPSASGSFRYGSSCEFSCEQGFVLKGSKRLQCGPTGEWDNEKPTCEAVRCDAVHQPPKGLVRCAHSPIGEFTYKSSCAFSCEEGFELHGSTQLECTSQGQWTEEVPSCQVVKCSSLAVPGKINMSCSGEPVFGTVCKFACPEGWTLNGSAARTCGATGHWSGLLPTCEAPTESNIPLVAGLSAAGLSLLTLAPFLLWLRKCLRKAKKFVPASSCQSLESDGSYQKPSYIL

CCN(Cc1cccc(S(=O)(=O)O)c1)c1ccc(C(=C2C=CC(=[N+](CC)Cc3cccc(S(=O)(=O)O)c3)C=C2)c2ccccc2S(=O)(=O)[O-])cc1
outcome [1]: inactive | outcome [2]: inactive | outcome [3]: inactive | outcome [4]: inactive | outcome [5]: inactive | outcome [6]: inactive | outcome [7]: inactive | outcome [8]: inactive | outcome [9]: inactive | outcome [10]: inactive | outcome [11]: inactive | outcome [12]: inactive | outcome [13]: inactive | outcome [14]: inactive | outcome [15]: inactive | outcome (CD40, CD40 (gene 958)): inactive | outcome [16]: inactive | outcome [17]: inactive | outcome [18]: inactive

CC(C)(C)c1csc(-c2cc3cc(OCc4ccccc4CC(=O)O)ccc3o2)n1
AC50 [1]: 17.2 µM (active) | AC50 [2]: 15.5 µM (active) | AC50 [3]: 15.2 µM (active) | AC50 [4]: 14.5 µM (active) | AC50 [5]: 10.1 µM (active) | AC50 [6]: 11.3 µM (active) | AC50 [7]: 24.3 µM (active) | AC50 [8]: 9.6 µM (active) | AC50 [9]: 12.6 µM (active) | AC50 [10]: 33 µM (active) | AC50 [11]: 20.3 µM (active) | AC50 [12]: 10.8 µM (active) | AC50 [13]: 20 µM (active) | AC50 [14]: 13.7 µM (active) | AC50 [15]: 20.7 µM (active) | AC50 (CD40, CD40 (gene 958)): 20.7 µM (active) | AC50 [16]: 30.9 µM (active)

O=C1c2ccccc2C(=O)N1CCc1noc(-c2ccc(CN3CCCCCC3)s2)n1
outcome [1]: inactive | outcome [2]: inactive | outcome [3]: inactive | outcome [4]: inactive | outcome [5]: inactive | outcome [6]: inactive | outcome [7]: inactive | outcome [8]: inactive | outcome [9]: inactive | outcome [10]: inactive | outcome [11]: inactive | outcome [12]: inactive | outcome [13]: inactive | outcome [14]: inactive | outcome [15]: inactive | outcome (CD40, CD40 (gene 958)): inactive | outcome [16]: inactive | outcome [17]: inactive | outcome [19]: inactive

CC(C)(c1cc(Br)c(O)c(Br)c1)c1cc(Br)c(O)c(Br)c1
AC50 [1]: 5.8 µM (active) | AC50 [2]: 6.42 µM (active) | AC50 [3]: 7.65 µM (active) | AC50 [4]: 6.31 µM (active) | AC50 [5]: 5.94 µM (active) | AC50 [6]: 5.46 µM (active) | AC50 [7]: 4.85 µM (active) | AC50 [8]: 2.53 µM (active) | AC50 [9]: 5.11 µM (active) | AC50 [10]: 5.97 µM (active) | AC50 [11]: 4.6 µM (active) | AC50 [12]: 1.69 µM (active) | AC50 [13]: 4.16 µM (active) | AC50 [14]: 3.69 µM (active) | AC50 [15]: 3.65 µM (active) | AC50 (CD40, CD40 (gene 958)): 24.1 µM (active) | AC50 [16]: 28.7 µM (active) | AC50 [17]: 30.3 µM (active) | AC50 [19]: 29.9 µM (active)

Cc1ncc(CO)c(CO)c1O
outcome [1]: inactive | outcome [2]: inactive | outcome [3]: inactive | outcome [4]: inactive | outcome [5]: inactive | outcome [6]: inactive | outcome [7]: inactive | outcome [8]: inactive | outcome [9]: inactive | outcome [10]: inactive | outcome [11]: inactive | outcome [12]: inactive | outcome [13]: inactive | outcome [14]: inactive | outcome [15]: inactive | outcome (CD40, CD40 (gene 958)): inactive | outcome [16]: inactive | outcome [17]: inactive

Cc1oc2c(NC(=O)c3c(Cl)cccc3Cl)cccc2c1C(C)(C)O
outcome [1]: inactive | AC50 [2]: 12.3 µM (active) | outcome [3]: inactive | AC50 [4]: 10.7 µM (active) | outcome [5]: inactive | AC50 [6]: 14.2 µM (active) | outcome [7]: inactive | outcome [8]: inactive | outcome [9]: inactive | outcome [10]: inactive | AC50 [11]: 5.2 µM (active) | outcome [12]: inactive | outcome [13]: inactive | outcome [14]: inactive | outcome [15]: inactive | outcome (CD40, CD40 (gene 958)): inactive | AC50 [16]: 6.04 µM (active) | outcome [17]: inactive
